Source: PubChem (National Center for Advancing Translational Sciences (NCATS))
Most compounds without a hit are left out; they make up all but 11% or so of the library.
Vaccinia Venus: inhibitors of vaccinia virus (Venus reporter); 330,000 tested, 0.46% active; Vaccinia virus Venus reporter expression, fluorescence; AID 720580; Potency, µM (series often up to 36.5 µM), hits mostly inhibitors; calls by dose curve; tested in A549 cells; also: nearly all actives have a fitted effect of over 30% in size
Pf growth 96h: P. falciparum growth inhibition at 96 hour, primary screen for plastid delayed-death inhibitors | Potency, µM (series often up to 28.7 µM), hits mostly inhibitors | AID 504834 | P. falciparum luciferase reporter growth, 96 h | 320,000 tested, 6.9% active
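Plates of compound plus infected erythrocytes (2% hematocrit, 0.05% parasitemia final) incubate 96 hours, 37 C, 5% CO2. Detection reagent added; reduced luminescence from the parasites' luciferase reporter flags inhibition.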
NS1 function inh: influenza NS1 inhibition | AID 2326 | Potency, µM (top dose mostly 46.1 µM) | 270,000 tested, 0.4% active; calls by dose curve; also: actives are rising curves; nearly all actives have a fitted effect of over 50% in size
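OD600 was taken as the measure of yeast growth restored by compound in an NS1-expressing S. cerevisiae strain. Cells had been washed out of glucose medium and diluted 1:100 into galactose -URA medium, pH 6.0.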
Vaccinia mCherry: vaccinia inhibition (mCherry reporter); 310,000 tested, 0.63% active; Vaccinia virus mCherry reporter infection, fluorescence; Potency, µM (highest dose often 36.5 µM), usual class: inhibitors; AID 720579; calls by dose curve; tested in A549 cells; also: nearly all actives have a fitted effect of over 35% in size
HCV inhibitor: inhibitors of hepatitis C virus infection. Huh7.5.1 HCVcc-Cre infection, luciferase reporter, 44 h. Potency, µM (highest dose often 41.8 µM), actives largely listed as inhibitors. 340,000 tested, 3.4% active. AID 651820
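Seed cells (1,000/well) for 4 h; treat with compound and infect with HCVcc-Cre, moi about 0.5. Incubate 44 h, then detect luciferase activity.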
Pf growth 48h: inhibits P. falciparum growth in the first generation, 48 h; Potency, µM (doses to about 28.7 µM), most hits filed as inhibitors; P. falciparum luciferase growth in erythrocytes, 48 h; AID 504832; 310,000 tested, 5.9% active
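Parasite viability was followed by luminescence of a genomically integrated firefly luciferase. Cultures held 0.1% parasitemia at 2% hematocrit (final), incubated under 5% CO2 at 37 C.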
Numbers stand for hits; 0 = inactive; ? = inconclusive; - = not tested or not shown; [ ] = dose if it differs, or a comment. Unless noted, calls follow the shape of the dose curve; as a rule, active = well fitted inhibition curve with a large enough effect; inconclusive = small, poorly fitted or top-dose-only effect, or another doubt; inactive = no such curve, though single readings can be large or run the other way.

SMILES | Vaccinia Venus | Pf growth 96h | NS1 function inh | Vaccinia mCherry | HCV inhibitor | Pf growth 48h
CCCCn1c(=O)n(CC(=O)NCc2ccc(C)cc2)c(=O)c2c1nc(CO)n2CCC | 0 | 4.1µM | 0 | 0[1.46 µM] | 0 | ?
O=C1Nc2ccccc2-n2nnnc2C1N1CCN(c2ccc(C(F)(F)F)cc2[N+](=O)[O-])CC1 (configuration not stated) | ? | - | - | 0 | - | -
COCCNC(=S)N/N=C(\C)c1ccc2cc(OC)ccc2c1 | 0 | ? | 0 | ? | ? | ?
CCC(=O)Nc1ccc(N2CCN(C(=O)c3ccccc3C)CC2)cc1 | - | - | 0 | - | ? | 0
Cc1ccc(OCCCCNC2CCCCC2)c(C)c1 | - | 0 | - | - | 13µM | ?
C#CCOCCOCCOCCNc1nc(N2CCN(C(=O)[C@H](CCC(=O)O)n3cc(CN)nn3)CC2)nc(N2CCN(C(=O)[C@H](CCCN=C(N)N)n3cc(C(N)[C@@H](C)CC)nn3)CC2)n1 (some centres not stated) | 0 | - | - | 0 | ? | -
CCOc1ccc(NC(=O)c2ccc3c(=O)n4c(nc3c2)CCCCC4)cc1 | ? | 0 | 0 | 0 | 11µM | ?
CC(=O)c1cccc(NC(=O)Nc2nc(C)cc(C)n2)c1 | - | ? | 0 | - | 0 | 0
O=C(NC(c1ccccc1)c1c(O)ccc2ccccc12)c1ccccc1Cl (configuration not stated) | - | ? | 0 | - | 14µM | ?
CCOC(C(=O)OCCCN(CC)CC)(c1ccccc1)c1ccccc1 | 0 | ? | 0 | 0 | 0 | ?
Cc1cc(C)n(-c2cc(C(C)(C)C)nc3c(-c4ccc(Cl)cc4)cnn23)n1 | - | ? | 0 | - | 0 | ?
CCn1cc(C(=O)NP(=O)(Nc2ccc(C)cc2)Nc2ccc(C)cc2)c2ccccc21 | - | 0 | 0 | - | 0 | 0
Cc1ccc(C(C(=O)NC2CCCCC2)N2CCCC2)cc1 (configuration not stated) | 0 | ? | 0 | 0 | 0 | 0
CCOc1ccc2[nH]c(=O)c(CN(Cc3ccco3)Cc3nnnn3Cc3ccccc3)cc2c1 | 0 | 0 | 0 | 0 | ? | 0
CC1CCc2c(C(=O)NCCN3CCOCC3)csc2C1 (configuration not stated) | 0 | 8.28µM | ? | 0 | 0 | 0
O=P1(NCCCn2cc[n+](Cc3nc4ccccc4[nH]3)c2)C=C(c2ccccc2)OC(c2ccccc2)=C1 | 0 | 2.3µM | 0 | 0 | 0 | 12µM
Cc1nc2c(cc1N)nc(C)n2Cc1ccccc1 | 0 | 2.6µM | 0 | 0 | 0 | 0
O=C(Nc1ccnn1C1CCN(Cc2cccnc2)CC1)c1ccccc1Cl | 0 | ? | 0 | 0 | 0 | 0
Oc1ccc(-c2[nH]ncc2-c2ccc(Cl)cc2)c(O)c1 | - | 0 | 0 | - | ? | ?
COc1cc(C(=O)Nc2cccc3ncccc23)cc(OC)c1OC | 0 | - | 0 | - | ? | 0
CC1(C)CCC(=NNC(N)=S)CC1 | ? | - | - | 11µM | 0 | -
O=C(CCNS(=O)(=O)c1ccccc1C(F)(F)F)N1CCN(C(c2ccccc2)c2ccccc2)CC1 | 0 | ? | - | ? | ? | ?
Clc1ccc(COc2ccccc2CNCc2cccnc2)cc1 | 0 | 4.7µM | 0 | 0 | 10µM | -
Cc1ccc(CN2CCCN(Cc3ccccc3C)S2(=O)=O)cc1 | 0 | 0 | 0 | 0 | 0 | 0
Cc1ccc(OCC(O)CNC2CCCC2)c(C)c1 (configuration not stated) | - | 13µM | 0 | - | 0 | ?
SMILES | Vaccinia Venus | Pf growth 96h | NS1 function inh | Vaccinia mCherry | HCV inhibitor | Pf growth 48h
CCCn1c2c(c(O)c(C(=O)Nc3ccc(OC)cc3)c1=O)CCCC2 | 0 | ? | 0 | - | 11µM | ?
COc1ccc(N=c2nc(-c3ccc(C)cc3)n(-c3ccccc3)s2)cc1 | ? | - | - | 0 | - | -
COc1cccc(C2N(c3ccc(Cl)cc3)C(=O)C3CCCN32)c1 (configuration not stated) | 0 | 5.2µM | 0 | 0 | 0 | 0
O=C(NCCc1c[nH]c2ccccc12)C(=O)NCC1OCCN1S(=O)(=O)c1ccccc1 (configuration not stated) | 0 | 0 | - | 0 | ? | 0
Cc1ccc(N2C(=O)N(CC(=O)NCc3ccccc3Cl)C(=O)C2C)cc1 (configuration not stated) | 0 | 0 | - | 0 | ? | 10µM
O=[N+]([O-])c1ccc2c(c1)C(N1CCOCC1)/C(=C/COc1ccc(F)cc1)O2 (configuration not stated) | 0 | 0 | 0 | 0[1.46 µM] | ? | ?
Cc1onc(-c2ccccc2Cl)c1C(=O)N1CCN(Cc2ccc3c(c2)OCO3)CC1 | 0 | 13µM | 0 | 0 | 0 | 0
O=c1cc(-c2ccc(O)c(O)c2)oc2cc(O)cc(O)c12 | ? | 0 | 0 | ? | 0[8.37 µM] | 0
CNc1c([N+](=O)[O-])cnn1-c1ccc(C)cc1 | - | ? | 0 | - | 0 | 3.3µM
COc1cc(OC)cc(-c2c(-c3ccc(F)cc3)c3cc(-c4cnc(OC)nc4)ccc3n2C)c1 | 0 | 4.7µM | - | 0 | ? | 4.1µM
CC(C)[C@@]1(NC(=O)[C@H]2CC3c4cccc5[nH]cc(c45)C[C@H]3N(C)C2)O[C@@]2(O)C3CCCN3C(=O)[C@@H](Cc3ccccc3)N2C1=O (some centres not stated) | 0 | 8.49µM | - | 0 | - | 1.51µM
Cc1ccnc(NC(=O)Nc2ccc3c(c2)N(C)C(=O)CS3)c1 | 0 | 13.1µM | ? | 0 | ? | 0
Cc1ccc(-c2cc(C(=O)O)n(Cc3ccccc3)n2)cc1 | 0 | - | - | 0 | - | -
NC(=O)NOCc1c(Cl)cccc1Cl | 0 | 0 | 0 | 0 | 0 | 0
Cc1ccccc1-n1c(O)c(/C=C2/C(c3ccccc3)=Nc3ccccc32)c(=O)[nH]c1=O | 0 | 0 | 0 | ? | ? | 11.7µM
O=C(O)CC1NC(=O)N(C2CCCCC2)C1=O (configuration not stated) | 0 | 12µM | - | 0 | 0 | 0
CCCOc1ccc(-c2c(C(=O)N/N=C(\C)c3ccncc3)nnn2-c2nonc2N)cc1 | 0 | 9.3µM | 0 | ? | 0 | ?
Cc1ccc(-c2nc(=Nc3ccccc3)sn2-c2ccccc2)cc1 | ? | - | - | 14µM | - | -
COc1ccc(Br)cc1C(=O)Nc1ccc(C(=O)O)cc1 | 0 | 0 | 0 | 0 | ? | 0
Cn1c(CO)c(-c2ccccc2)c2cc([N+](=O)[O-])ccc21 | ? | 0 | 0 | ? | 10µM | 0
CC(=O)c1c(C)[nH]c(C(=O)OCC(=O)N2CCN(S(=O)(=O)c3ccc(C)cc3C)CC2)c1C | ? | 8.28µM | 0 | 0 | ? | -
CCOC(=O)[C@H]1[C@H]2COc3ccccc3[C@@H]2N2C(=O)c3cc(Br)ccc3NC(=O)[C@@]12C | 0 | 6.6µM | - | 0 | 0 | 4.1µM
Cc1c(C(=O)NCCC2=CCCCC2)sc2ncnc(N3CCCCC3C)c12 (configuration not stated) | 0 | 2.6µM | 0 | 0 | ? | ?
CC(C)(C)c1cc(NC(=O)Nc2ccccc2OC(F)(F)F)no1 | 0 | ? | 0 | 0 | ? | 12µM
CC1(C(=O)NCc2ccc(C(F)(F)F)cc2)CCN1Cc1c(F)cccc1F (configuration not stated) | 0 | - | - | ? | - | -
COc1ccc(-n2nc(C(=O)NCC(=O)N3CCN(C)CC3)c3ccccc3c2=O)cc1OC | - | 0 | 0 | - | 0 | 0
O=C(NCCc1c[nH]c2ccccc12)C(=O)NCC1OCCCN1S(=O)(=O)c1ccccc1 (configuration not stated) | 0 | ? | 0 | 0 | ? | 9.3µM
